Shown is part of a subset that was picked to be rich in hits.
miR122 inh – activators of miR-122 sensor in Huh7 cells. Huh7 psiCHECK-miR122 Renilla luciferase sensor, 48 h. 340,000 tested, 0.14% active. activation, % at 12.5 µM;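 active = mean activation of 30% or more, with every replicate also reaching 30%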;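 note: higher luciferase signal means stronger suppression of miR-122 activity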
Hits are given with their value; 0 = inactive.

SMILES | miR122 inh
O=C(COC(=O)c1ccccc1C(=O)c1ccc(Cl)c([N+](=O)[O-])c1)NC1CCCCCC1 | 63
O=[N+]([O-])c1ccc(O)c(/C=N/Nc2ccc(Cl)nn2)c1 | 46
C[C@H](CO)N1C[C@H](C)[C@H](CN(C)C(=O)Nc2ccc3c(c2)OCO3)Oc2ncccc2C1=O | 0
COc1cccc(/C=N/Nc2ccc([N+](=O)[O-])cn2)c1O | 32.7
COCC#Cc1cnc2c(c1)C(=O)N([C@@H](C)CO)C[C@H](C)[C@H](CN(C)C(=O)Nc1ccc(OC)cc1)O2 | 0
C/C=C/c1ccc2c(c1)O[C@H](CN(C)C(=O)c1cccnc1)[C@H](C)CN([C@H](C)CO)S2(=O)=O | 0
COc1cccc(CN(C(=O)Cc2c[nH]c3ccccc23)C(C(=O)NC2CCCCC2)c2cccs2)c1 (stereo not given) | 0
Cc1cccc(C(=O)Nc2cccc(S(=O)(=O)NCc3ccco3)c2)c1 | 0
COCC(=O)N(C)C[C@@H]1Oc2ncc(C#Cc3cccnc3)cc2C(=O)N([C@H](C)CO)C[C@H]1C | 0
Cc1ccccc1-c1ccc2c(c1)O[C@@H](CN(C)C(=O)Nc1ccccc1)[C@@H](C)CN([C@H](C)CO)S2(=O)=O | 0
C[C@@H](O)C#Cc1ccc2c(c1)O[C@H](CN(C)C(=O)Nc1ccccc1)[C@@H](C)CN([C@@H](C)CO)S2(=O)=O | 0
COc1cccc(CNS(=O)(=O)c2cc(-c3cc(C)no3)ccc2C(C)C)c1 | 0
C[C@@H]1CN([C@@H](C)CO)C(=O)c2cc(C#CC(C)(C)O)cnc2O[C@@H]1CN(C)C(=O)C1CC1 | 0
OC(c1ccc(F)cc1)c1ncc(-c2ccccc2F)[nH]1 (stereo not given) | 0
CCC(=O)Nc1ccc2c(c1)OC[C@@H](C)NC[C@@H](C)[C@@H](OC)CN(C)C2=O | 0
COc1ccc(NC(=O)CCN2C(=O)c3ccccc3C2=O)cc1 | 0
CCC(=O)N(C)C[C@H]1Oc2ncc(C#C[C@H](C)O)cc2C(=O)N([C@H](C)CO)C[C@H]1C | 0
CCOC(=O)C1CCN(C(c2cccnc2)c2c(NC(=O)c3ccco3)sc(C)c2C)CC1 (stereo not given) | 39
CCCNC(=O)C[C@@H]1CC[C@H]2[C@H](COc3ccc(NC(=O)Nc4ccccc4F)cc3C(=O)N2C)O1 | 0
COc1ccc(S(=O)(=O)NC2CCCCC2)cc1C | 0
CCC(=O)N1C[C@@H](C)[C@H](OC)CN(C)C(=O)c2ccc(NS(C)(=O)=O)cc2OC[C@@H]1C | 0
CO[C@H]1CN(C)C(=O)c2ccc(NC(=O)C3CCC3)cc2OC[C@H](C)NC[C@H]1C | 0
COc1ccc(C#Cc2ccc3c(c2)O[C@@H](CN(C)C(=O)NC2CCCCC2)[C@H](C)CN([C@@H](C)CO)S3(=O)=O)cc1 | 0
COCC(=O)Nc1ccc2c(c1)C(=O)N(C)[C@@H]1CC[C@@H](CC(=O)NC3CCCC3)O[C@H]1CO2 | 53
CC(=O)N(C[C@@H]1N[C@@H](CO)[C@H]1c1ccc(-c2ccccc2)cc1)C(C)C | 67
SMILES | miR122 inh
CC(C)C(=O)Nc1ccc2c(c1)C(=O)N(C)[C@@H]1CC[C@@H](CC(=O)N[C@H](C)c3ccccc3)O[C@@H]1CO2 | 70
O=S(=O)(Nc1ccc2ccccc2c1)c1ccccc1 | 0
COc1ccccc1NS(=O)(=O)c1cc(NC(=O)CCC2CCCC2)ccc1N1CCOCC1 | 0
COCC(=O)N(C)C[C@H]1Oc2cc(-c3ccccc3)ccc2S(=O)(=O)N([C@@H](C)CO)C[C@@H]1C | 0
O=C(C1CC1)N1C[C@H]2[C@@H](c3ccccc31)[C@H](CO)N2C(=O)c1ccccc1F | 33
C[C@@H]1CN([C@@H](C)CO)S(=O)(=O)c2ccc(C#CCC3CCCC3)cc2O[C@@H]1CN(C)C(=O)c1ccccn1 | 0
C[C@H]1CN([C@@H](C)CO)S(=O)(=O)c2ccc(-c3cccc(C(=O)N(C)C)c3)cc2O[C@H]1CN(C)C(=O)Nc1ccccc1 | 0
CCCNC(=O)N(C)C[C@@H]1Oc2ncc(C#Cc3ccccc3F)cc2C(=O)N([C@@H](C)CO)C[C@@H]1C | 0
COc1ccccc1-c1ccc2c(c1)O[C@@H](CN(C)C(C)=O)[C@H](C)CN([C@H](C)CO)S2(=O)=O | 0
O=C(C1CCCCC1)N1C[C@@H]2[C@H](c3ccccc31)[C@H](CO)N2Cc1ccccc1Cl | 40
C[C@H](CO)N1C[C@H](C)[C@@H](CN(C)C(=O)C2CCCCC2)Oc2ncc(C#CC3(O)CCCC3)cc2C1=O | 0
CCC(C)(C)n1nnnc1C(c1ccc(C)cc1)N1CCC(C)CC1 (stereo not given) | 0
CCCNC(=O)N1C[C@@H](C)[C@@H](OC)CN(C)C(=O)c2cc(NS(=O)(=O)CC)ccc2OC[C@@H]1C | 0
COc1cccc(NC(=O)N(C)C[C@@H]2Oc3cc(C#Cc4ccncc4)ccc3S(=O)(=O)N([C@@H](C)CO)C[C@H]2C)c1 | 0
CO[C@H]1CN(C)C(=O)c2ccc(NC(=O)Nc3ccc(Cl)cc3)cc2OC[C@H](C)N(C)C[C@H]1C | 0
C[C@@H]1CN([C@H](C)CO)C(=O)Cc2cc(N(C)C)ccc2O[C@H]1CN(C)Cc1ccc(C(=O)Nc2ccccc2N)cc1 | 0
CCC(=O)N(C)C[C@@H]1Oc2ncc(C#Cc3cccnc3)cc2C(=O)N([C@@H](C)CO)C[C@H]1C | 0
C[C@@H]1CN([C@@H](C)CO)S(=O)(=O)c2ccc(Br)cc2O[C@@H]1CN(C)C(=O)c1ccccn1 | 0
CN(C)Cc1cccc(-c2ccccc2)c1O | 0
Cc1cc(C(=O)Nc2ccc3c(c2)C(=O)N(C)[C@H]2CC[C@H](CC(=O)N[C@@H](C)c4ccccc4)O[C@H]2CO3)no1 | 50
CO[C@@H]1CN(C)C(=O)c2ccc(NS(=O)(=O)c3ccc(C)cc3)cc2OC[C@@H](C)N(C)C[C@@H]1C | 0
C[C@@H]1CN([C@@H](C)CO)C(=O)c2cc(C#CC3(O)CCCC3)cnc2O[C@@H]1CN(C)C(=O)C1CCCCC1 | 0
C[C@@H]1CN([C@H](C)CO)S(=O)(=O)c2ccc(-c3cncnc3)cc2O[C@H]1CN(C)C(=O)Cc1ccncc1 | 0
C[C@@H](O)C#Cc1cnc2c(c1)C(=O)N([C@@H](C)CO)C[C@H](C)[C@@H](CN(C)Cc1cncnc1)O2 | 0
C[C@@H]1CN([C@H](C)CO)S(=O)(=O)c2ccc(-c3ccccc3)cc2O[C@H]1CN(C)Cc1ccccc1C(=O)O | 0
SMILES | miR122 inh
CCC(=O)Nc1ccc2c(c1)C(=O)N(C)C[C@H](OC)[C@@H](C)CN(Cc1ccccc1OC)[C@@H](C)CO2 | 0
C[C@H](CO)N1C[C@H](C)[C@H](CN(C)S(=O)(=O)c2cccc(F)c2)Oc2ncc(C#Cc3ccc(C(F)(F)F)cc3)cc2C1=O | 0
C[C@H](CO)N1C[C@H](C)[C@@H](CN(C)CC2CCCCC2)Oc2c(NC(=O)c3ccncc3)cccc2C1=O | 0
CO[C@@H]1CN(C)C(=O)c2cc(NC(=O)NC(C)C)ccc2OC[C@H](C)N(C(=O)NC(C)C)C[C@H]1C | 0
COCC(=O)Nc1ccc2c(c1)OC[C@@H](C)N(C(C)=O)C[C@H](C)[C@@H](OC)CN(C)C2=O | 0
C[C@@H]1CN([C@H](C)CO)C(=O)c2cc(Br)cnc2O[C@H]1CN(C)C(=O)CC1CC1 | 0
Nc1cccc2nc3ccccc3cc12 | 51
CC(=O)N(C)C[C@H]1Oc2cc(C#C[C@@H](C)O)ccc2S(=O)(=O)N([C@H](C)CO)C[C@H]1C | 0
C[C@@H]1CN([C@H](C)CO)C(=O)Cc2cc(NC(=O)CCCCCC(=O)Nc3ccccc3N)ccc2O[C@@H]1CN(C)Cc1ccc(Oc2ccccc2)cc1 | 0
CCC(=O)N(C)C[C@H]1Oc2cc(C#Cc3cccnc3)ccc2S(=O)(=O)N([C@@H](C)CO)C[C@@H]1C | 0
C[C@@H]1CN([C@H](C)CO)S(=O)(=O)c2ccc(C#Cc3ccccc3F)cc2O[C@@H]1CN(C)C(=O)Cc1ccncc1 | 52
